HDAC3 inh: HDAC3 deacetylase inhibitors, primary screen, biochemical, fluorescence, cell-free homogeneous; Histone deacetylase 3 (Homo sapiens), O15379; recombinant HDAC3, fluorogenic peptide/trypsin coupled; inhibition, % at 8.3 µM; 0.15% of 320,000 active; AID 2718, 2010; in the data active = inhibition above about 26%, passing the limit was not always enough; inconclusive = no clear call, values can overlap the other calls
Target sequence (O15379 whole entry, looked up): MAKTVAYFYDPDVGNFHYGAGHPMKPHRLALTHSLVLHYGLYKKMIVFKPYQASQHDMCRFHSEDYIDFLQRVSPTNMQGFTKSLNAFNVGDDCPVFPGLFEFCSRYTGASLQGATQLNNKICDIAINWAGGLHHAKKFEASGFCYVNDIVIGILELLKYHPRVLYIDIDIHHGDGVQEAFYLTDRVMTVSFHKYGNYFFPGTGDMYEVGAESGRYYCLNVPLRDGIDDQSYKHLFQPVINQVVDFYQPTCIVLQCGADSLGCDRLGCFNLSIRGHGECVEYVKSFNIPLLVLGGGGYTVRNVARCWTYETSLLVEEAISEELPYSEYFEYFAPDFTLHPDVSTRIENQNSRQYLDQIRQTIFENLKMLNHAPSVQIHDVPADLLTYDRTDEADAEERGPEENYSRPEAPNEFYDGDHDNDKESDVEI
NPR1 activator: GC-A stimulated cGMP production enhancers – HEK293 GC-A cells, cGMP TR-FRET, EC30 ANP, primary screen; 0% at EC30 ANP, 100% saturating ANP; activation, % at 10 µM; 0.14% of 370,000 active; in the data active = activation above about 40%
ALR inh: inhibitors of human ALR sulfhydryl oxidase, primary screen, biochemical, H2O2 detection, HRP-luminol luminescence, single point; purified ALR, DTT oxidation; inhibition, % (concentration not given with the values); 3.8% of 290,000 active;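 active = mean replicate inhibition above about 79%, with every replicate also reaching it, limit read from the data; inconclusive = only one of the two criteria met; inactive = mean below limit and not every replicate reaching it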
NPR2 activator: human GC-B receptor activators, primary screen, HEK293 GC-B cells, cGMP TR-FRET, EC30 CNP. activation, % at 10 µM. Atrial natriuretic peptide receptor 2 (Homo sapiens), P20594. 0.11% of 370,000 active. 0% at EC30 CNP, 100% saturating CNP;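 active = activation at 10 µM reaching about 35% in either raw or pattern-adjusted values, limit read from the data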
Numbers stand for hits; - = inactive; ? = inconclusive; . = no result given. The sample as a whole holds a higher share of hits than the screen did.

SMILES	HDAC3 inh	NPR1 activator	ALR inh	NPR2 activator
O=C(NCCc1ccccc1Cl)[C@@H]1CCCN1C(=O)[C@@H](NC(=O)N1CCOCC1)C1CCCCC1	.	-	.	-
CC(=O)NCCNC(=O)c1ccc(CSc2nc3ccccc3s2)cc1	-	-	99	-
O=C(CN(C(=O)c1csnn1)c1cccc2ccccc12)NC1CCCC1	-	-	-	-
CC(=O)Nc1cc(-c2ccccc2)cn2c(-c3ccc(F)cc3)cnc12	.	-	.	-
COc1cc(/C=N/NC(=O)C(N)=O)cc(OC)c1O	-	-	99	-
Cc1cccc(C(=O)Nc2cccc(C(=O)N3CCOCC3)c2)c1	-	-	-	-
O=C(NC(=S)NCc1ccncc1)c1ccccc1	-	-	94	-
O=[N+]([O-])c1ccc(S(=O)(=O)Nc2ccc(-c3ccccc3)cc2)cc1	.	-	.	-
O=C(CNC(=O)c1ccco1)NCc1ccc2c(c1)OCO2	-	-	-	-
NC(=S)Nc1nc2ccccc2s1	-	-	94	-
O=C(NNc1cccc(Cl)n1)c1cccnc1Cl	-	-	-	-
COc1ccc(C(=O)Nc2ccccc2C(=O)NCc2ccco2)cc1OC	-	-	-	-
CC1(C)CC(=O)C(=Cc2cn(CCC#N)nc2-c2ccc(F)cc2)C(=O)C1	-	-	95	-
COc1ccc(C(=O)Nc2ccc(Cl)cc2C(=O)NCc2ccco2)cc1OC	-	-	-	39
O=C(Cc1ccc(-n2c(=O)c3ccccc3n(Cc3ccccc3Cl)c2=O)cc1)NCC1CCCO1 (stereo not given)	-	53	-	62
COc1ccccc1-[n+]1c(C)cc(/C=C2\Sc3ccccc3N2C)cc1C	?	-	98.2	-
COc1ccc2[nH]c(C(=O)O)c(NS(=O)(=O)c3ccc(C)cc3C)c2c1	-	-	98	-
COc1ccc(CCNC(=O)CS(=O)Cc2nc(-c3cccs3)oc2C)cc1OC (stereo not given)	-	-	99	-
COc1cc(/C=N/N2CCN(c3ccccc3OC)CC2)ccc1O	-	-	98.9	-
COc1ccc(Cl)cc1NC(=O)Cn1c(NCCO)nc2ccccc21	-	-	-	-
Cc1ccccc1OCC(=O)Nc1ccncc1	-	-	99	-
Cc1ccccc1CN1CCCCC(NC(=O)C(C)(C)C)C1=O (stereo not given)	.	-	.	-
COc1ccc(NC2c3ccccc3C(=O)N2Cc2ccco2)cc1OC (stereo not given)	-	-	100	-
O=C(O)CCN1C(=O)CC(N2C(=O)/C(=C/c3ccc(Cl)cc3)SC2=S)C1=O (stereo not given)	-	-	98	-
Cc1ccc(C)c(S(=O)(=O)ON2C(=O)c3ccccc3C2=O)c1	-	-	-	-
SMILES	HDAC3 inh	NPR1 activator	ALR inh	NPR2 activator
O=C(COc1ccc([N+](=O)[O-])cc1Cl)N1CCc2ccccc21	-	-	.	-
CCc1c(O)nc(SCC(=O)N2CCc3cc(OC)c(OC)cc3[C@@H]2C)[nH]c1=O	-	-	99.4	-
Cc1ccccc1-n1c(-c2ccc(=O)[nH]n2)n[nH]c1=S	-	-	-	-
O=C(CSc1nc2ccccc2s1)NC1CCS(=O)(=O)C1 (stereo not given)	-	-	89.9	-
COC(=O)c1ccc2nc(-c3ccc(Cl)cc3)c(Cc3cccc(Cl)c3)n2c1	.	-	.	-
Cc1nc(C)c(-c2csc(Nc3cccnc3)n2)s1	-	-	89	-
CCN1C(=O)N(CC)c2cccc3cccc1c23	-	-	-	-
CCCC(=O)Nc1sc(C)c(-c2ccc(C(C)CC)cc2)c1C#N (stereo not given)	-	-	-	-
COc1ccc(C(=O)Oc2ccc(/C=N/O)cc2)cc1	-	-	91	-
CCOC(=O)CSc1nc(-c2ccccc2)ns1	-	55.1	-	-
CC(C)[C@H](NC(=O)C1CC1)C(=O)N1CCC[C@H]1C(=O)NCc1ccccc1	.	-	.	-
Cc1ccc(-c2nc(N)n(C(=O)c3ccco3)n2)cc1	-	-	-	-
CCOc1ccc(CCNC(=O)CS(=O)(=O)Cc2nc(-c3ccccc3F)oc2C)cc1	-	-	-	-
C[C@@H](O[Si](c1ccccc1)(c1ccccc1)C(C)(C)C)[C@@H]1NC(=O)[C@@H]2C[C@]3(Br)c4ccccc4N(S(=O)(=O)c4ccccc4)[C@@H]3N2C1=O	.	-	.	-
O=C(Nc1nc2ccc(S(=O)(=O)N3CCCC3)cc2s1)c1cccs1	-	-	.	-
O=C(NCc1cccnc1)C12CC3CC(CC(Cl)(C3)C1)C2	-	-	-	-
Cc1ccc2c(c1)CCCN2CC(=O)N(C)c1c(N)n(Cc2ccccc2)c(=O)[nH]c1=O	-	-	91	-
COc1cc(NCCC(=O)c2cccs2)c(OC)cc1Cl	-	-	100	-
Cc1cc(=O)[nH]c(SCc2csc(-c3ccccc3)n2)n1	-	-	-	-
COc1ccc(C(=O)NCC(c2cccnc2)N2CCN(c3ccc(F)cc3)CC2)cc1OC (stereo not given)	-	-	86	-
CCn1c(-c2ccco2)nc2ccccc21	-	-	-	-
O=C1C2C3CCC(CC3)C2C(=O)N1c1ccccc1 (stereo not given)	-	-	.	-
Cc1ccc(NC(=O)c2ccc(S(=O)(=O)NCc3cccnc3)cc2)c(C)c1	-	-	-	-
CCOC(=O)N/N=C/c1ccc(OC)c(O)c1	-	-	94	-
N#Cc1ccccc1S(=O)(=O)N1CCN(C(=O)[C@@H]2CCCN2C(=O)c2cccs2)CC1	-	-	-	-
SMILES	HDAC3 inh	NPR1 activator	ALR inh	NPR2 activator
CCN(CC)c1ccc(NC(=O)CN2CCN(CC(=O)Nc3ccccc3F)CC2)cc1	-	-	99.0	-
COc1cc2c3c(c1)C(C)CC(C)(C)N3C(=O)C2=O (stereo not given)	-	-	-	-
CCOC(=O)N1CCN(C(=O)COC(=O)Cc2ccc(Cl)cc2)CC1	-	-	-	-
COc1ccc2oc3cc(C)[n+]([O-])c(-c4ccc(C)cc4)c3c2c1	-	-	93	-
COc1ccc(CC(=O)Nc2cc(S(=O)(=O)N3CCOCC3)ccc2N2CCOCC2)cc1OC	.	-	.	-
Cc1ccc(S(=O)(=O)N2[C@@H](c3ccccc3F)C(C(=O)O)=CC[C@H]2c2cccs2)cc1	-	-	-	-
O=C(Nc1nnc(C2CC2)o1)c1ccc(S(=O)(=O)N2CCCc3ccccc32)cc1	-	-	96.4	-
COc1ccc(NC(=O)CSc2nc(O)cc(=O)n2-c2ccccc2OC)cc1	-	-	98	-
CN(Cc1cn(Cc2ccccc2)nn1)S(=O)(=O)c1ccc(F)cc1Br	.	-	.	-
O=C(O)C1Cc2ccccc2CN1S(=O)(=O)c1ccc2ccccc2c1 (stereo not given)	-	-	95	-
CC(C)(C)c1cc2nc(NCc3cccc(Cl)c3)ccn2n1	.	-	.	-
O=C(NN=Cc1cccc(OCc2ccccc2)c1)c1cc(-c2ccc(Cl)cc2)n[nH]1	.	-	.	-
O=C(CNS(=O)(=O)c1ccc(Cl)c(C(F)(F)F)c1)NC1CCCCCC1	-	-	.	-
CC(C)(C)c1cc(-c2n[nH]c(=S)n2-c2ccccc2F)n[nH]1	-	-	91	-

Screens deposited in PubChem by several laboratories.
